An excerpt weighted towards active compounds, which were near 32% of everything screened.
PostGolgi ctrl: yeast control strain growth, post-Golgi counter-screen; efflux-deficient yeast background strain, growth absorbance A615, 16 h; inhibition, % at 10 µM; 98,000 compounds, 5% hits; AID 738
CYP2C19 activ: increases human CYP2C19 enzyme activity; 96,000 tested, under 10 active; recombinant CYP2C19, luciferin-H EGE luminescence; stronger effect = higher value; 0 = fully inhibited enzyme, 1 = untreated enzyme; activation factor at 5 µM;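 active = activation factor of at least 2 at 5 µM in the primary screen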;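 note: 0 = wells with 2.5 mM tranylcypromine and 1 = vehicle-only wells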
CYP2C9 activ: CYP2C9 (human) activation. P11712. recombinant CYP2C9, luciferin-H conversion, luminescence; stronger effect = higher value; factor 1 = untreated enzyme, 0 = blocked. activation factor at 5 µM. 96,000 compounds, 1.4% hits. AID 1024;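 active = activation factor of 2 or more for CYP2C9 at a 5 µM dose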;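 note: 0 = sulfaphenazole-blocked wells and 1 = vehicle-only wells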
Target sequence (P11712 whole entry, looked up): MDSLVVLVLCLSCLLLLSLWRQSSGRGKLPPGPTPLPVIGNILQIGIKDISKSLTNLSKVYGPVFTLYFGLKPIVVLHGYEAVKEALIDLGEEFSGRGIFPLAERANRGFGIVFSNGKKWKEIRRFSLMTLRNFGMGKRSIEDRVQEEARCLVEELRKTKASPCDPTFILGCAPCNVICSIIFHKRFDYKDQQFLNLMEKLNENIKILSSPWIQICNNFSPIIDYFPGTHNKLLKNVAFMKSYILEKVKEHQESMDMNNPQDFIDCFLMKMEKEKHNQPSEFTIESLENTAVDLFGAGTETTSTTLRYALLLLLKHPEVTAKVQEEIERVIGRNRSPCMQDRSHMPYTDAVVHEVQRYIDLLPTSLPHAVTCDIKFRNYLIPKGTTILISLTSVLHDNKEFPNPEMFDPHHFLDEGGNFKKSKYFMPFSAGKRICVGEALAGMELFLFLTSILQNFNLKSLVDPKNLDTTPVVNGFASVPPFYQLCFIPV
CYP2C19 inhib: inhibitors of human CYP2C19 | P33261 | CYP2C19 Supersomes, luciferin-H EGE luminescence, 30 min | inhibition, % at 5 µM | 96,000 compounds, 21% hits;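 active = CYP2C19 inhibition above a set limit at 5 µM in the primary screen, cut at about 50% in these data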;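 note: plate controls were negative control wells for no effect and 2.5 mM tranylcypromine positive control for full effect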
PostGolgi yeast: growth inhibition of a yeast mutant, post-Golgi transport screen; post-Golgi transport phenotypic cell assay; inhibition, % at 10 µM; 98,000 compounds, 0.9% hits;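 note: yeast cells grown in 1536-well plates; yeast grown about 18 h at 30C before absorbance read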
CYP2C9 inh: inhibitors of human CYP2C9 | inhibition, % at 5 µM | P11712 | AID 777 | 96,000 compounds, 20% hits | CYP2C9 Supersomes, luciferin-H conversion, luminescence;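 active = blocking of liver enzyme CYP2C9 beyond about 50% at 5 µM, limit read from the data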
Starred values were filed as active, the others as inactive; / = no result given. Cut-off read from the data, not from the text of the source, unless noted: active = inhibition above about 30%; inactive = the rest.

SMILES	PostGolgi ctrl	CYP2C19 activ	CYP2C9 activ	CYP2C19 inhib	PostGolgi yeast	CYP2C9 inh
C=CCN(c1ccc(C(=O)NCCc2ccccc2)cc1)S(C)(=O)=O	7.1	0.9	1.1	10.5	-3.3	-9.6
Cc1ccc2c(c1)c(C)c(C)n2CC(O)CN1CCCCC1C (stereo unspecified)	11.1	0.3	0.9	74.6*	10.8	5.4
Cc1c(-c2ccccc2)nc(N)c(C#N)c1-c1ccco1	3.7	0.3	0.5	69.2*	-3.6	45.1
C=CCNC(NC(=O)c1ccccc1)(C(=O)OCC)C(F)(F)F (stereo unspecified)	-6.5	0.4	0.8	63.6*	-1.7	20.4
O=C(Cn1cnc2ccc(Br)cc2c1=O)c1cccs1	20.6	0.2	0.5	77.9*	-4.1	52.2*
COc1cc(CCC(=O)OCC(=O)Nc2ncc(Cl)cc2Cl)cc(OC)c1OC	3.6	0.7	0.8	32.5	-2.1	22.4
Cc1cc(C(=O)CSc2nc3ccccc3n2CCC#N)c(C)n1Cc1cccs1	9.6	0.4	0.7	60.8*	-2.2	30.1
CCOC(=O)N1CCN(C(=O)c2ccc(Cl)c(S(=O)(=O)N3CCOCC3)c2)CC1	15.4	1	0.9	0.7	-5.0	8.8
Cc1cc([N+](=O)[O-])nn1Cc1c(F)c(F)c(F)c(F)c1F	8.6	0.6	0.7	38.7	-1.9	27.1
CCCCCSc1nnc(C)c(=O)[nH]1	-0.7	1.1	1	-15.0	1.9	-4.9
CCc1ccc2c(c1)cc(CN(C(=S)Nc1ccccc1)C1CC1)c1nnnn12	-8.8	0.9	0.5	10.3	14.3	48.4
Cc1ccc(CS(=O)(=O)Cc2ccc(C(=O)NCc3ccccn3)o2)cc1	10.8	0.9	1	12.2	20.0	2.9
N#Cc1c(N)n(CCNC(=O)c2ccc(Cl)cc2)c2nc3ccccc3nc12	-5.8	0.9	1	10.0	1.9	-3.8
COc1cc(Br)cc(CN2CCN(C/C=C/c3ccccc3)CC2)c1O	16.1	0.4	0.6	60.4*	19.4	35.3
Cc1c(C(=O)NC(C)CN2CCCCC2)oc2ccccc12 (stereo unspecified)	-3.5	1	1	3.0	0.5	-2.5
CCC(OC(=O)C1=Cc2ccccc2OC1)C(=O)NC1CCCC1 (stereo unspecified)	16.0	0.7	0.6	25.1	16.4	38.1
CCc1nnc(NC(=O)C2CCCN(S(=O)(=O)c3ccccc3)C2)s1 (stereo unspecified)	10.8	0.4	0.8	63.9*	0.0	17.7
Oc1[nH]c2ccccc2c1C=Nc1ccc2c(c1)OCCO2	18.5	0.8	1	18.4	-11.5	-2.9
COc1ccc(S(=O)(=O)NC(C)(C)C)cc1-c1nnc2c3ccccc3c(C)nn12	-1.0	0.3	0.5	65.6*	6.4	46.4
COCCCNC(=O)c1cc(C(=O)c2c(-c3c(Cl)cccc3Cl)noc2C)c[nH]1	11.3	1	0.9	-3.7	-0.5	7.5
O=C(COC(=O)c1ccccc1S(=O)(=O)N1CCCCC1)NCC(F)(F)F	14.3	0.7	0.3	31.8	-1.4	70.0*
CC(=O)COC(=O)CCc1nc2ccccc2[nH]c1=O	21.8	0.9	0.9	10.7	9.6	14.0
COc1ccc(OC)c(C2=Nn3c(nnc3C3CCCCC3)SC2)c1	26.3	0.1	0.2	93.5*	23.9	77.9*
CCOC(=O)C1C(c2ccccc2Cl)NC(=O)N(C)C1(O)C(F)(F)F (stereo unspecified)	-1.4	1	1	0.1	19.7	4.7
CCCCOC(=O)Cc1c(O)c2ccccc2[nH]c1=O	3.0	0.9	0.8	5.2	32.3*	18.5
SMILES	PostGolgi ctrl	CYP2C19 activ	CYP2C9 activ	CYP2C19 inhib	PostGolgi yeast	CYP2C9 inh
COc1ccc2nc(N=Nc3ccc(N(C)C)cc3)sc2c1	5.2	0.4	0.8	57.6*	-7.0	21.3
CC(C)(C)c1ccc(S(=O)(=O)N2CCCC2C(=O)NC2=NCCS2)cc1 (stereo unspecified)	1.3	0.9	0.2	8.3	-1.1	75.6*
O=c1c2ccccc2nc(SCc2nnc(-c3ccccc3Br)o2)n1Cc1ccco1	19.0	0.2	0.1	75.9*	-4.9	94.0*
Cc1ccc2oc3c(c(=O)c2c1)C(c1cccc(Br)c1)N(Cc1ccco1)C3=O (stereo unspecified)	41.6*	0.9	0.8	9.4	-2.8	20.1
COc1ccc(/C(O)=C/Sc2nnc(Cc3ccccc3)o2)cc1	4.6	0.7	1.7	31.4	-0.2	-72.3
Cc1snc(SCC(=O)c2ccc(Cl)cc2)c1C#N	13.1	0.6	0.7	41.9	1.8	27.9
Cn1c(N)c(C(=O)CSc2nc(N)cc(=O)[nH]2)c(=O)n(C)c1=O	2.7	0.9	0.9	11.3	-1.9	7.6
CCN(CC(=O)NC(C)C)Cc1nc2sc3c(c2c(=O)[nH]1)CCC3	5.2	0.6	0.6	44.3	3.4	36.8
COc1cccc(NC(=O)C(NCCC(C)C)c2ccccc2)c1 (stereo unspecified)	8.3	0.7	0.7	29.0	-6.3	27.5
CCC(Sc1nc(=O)cc(N)n1CCc1ccccc1)C(=O)Nc1cc(C)on1 (stereo unspecified)	0.7	0.6	0.7	38.7	-0.3	27.0
Cc1cc(C)cc(NS(=O)(=O)c2ccc3oc(=O)ccc3c2)c1	11.8	0	0.4	100.3*	-17.0	62.2*
OC(COCC1CC=CCC1)Cn1cnc2ccccc21 (stereo unspecified)	1.3	0.3	0.6	72.1*	4.2	39.4
COc1ccc(S(=O)(=O)N(C)CC(=O)O)c2ccccc12	5.4	0.9	0.7	7.7	6.1	27.7
Cc1nnc(SCCC(=O)Nc2nc(-c3ccccc3)ns2)s1	4.9	0.5	0.6	53.2*	-16.9	39.6
COc1ccccc1CNC(=O)c1cc2c(C)nn(Cc3ccc(F)cc3)c2s1	33.4*	0.6	0.2	37.7	-3.9	78.2*
CCC(=O)N1CCCc2cc(S(=O)(=O)N3CCN(C4CCCCC4)CC3)ccc21	8.9	0.7	1.1	33.0	0.6	-5.7
O=S(=O)(c1ccc(SCCO)nc1)N1CCCC1	5.1	0.6	1.2	38.2	-6.6	-19.9
O=c1c2sc3nc(N4CCOCC4)c4c(c3c2ncn1CCc1ccccc1)CCCC4	14.0	0.5	0.4	52.5*	-1.5	60.6*
CCc1cccc2c(=O)c(C(=O)NCCN3CCOCC3)c[nH]c12	5.3	1.1	1.2	-14.4	19.8	-17.2
CN1CCN(Cn2cc(/C=C/C(=O)c3ccccc3)c3ccccc32)CC1	34.0*	0.2	0	81.4*	15.5	95.7*
Clc1ccc2[nH]cc(-c3nnnn3-c3ccccc3)c2c1	17.2	0.6	0.7	36.8	16.9	34.5
O=C(CCn1c(=O)oc2ccccc21)Nc1ccccc1	-1.8	0.4	1.1	60.7*	1.1	-5.8
CCCc1cc(-c2[nH]ncc2-c2ccc(C(=O)OCC)o2)c(O)cc1O	10.6	0.3	0	70.4*	7.5	97.9*

Source: PubChem BioAssay
